Bioassay records deposited in PubChem by several laboratories.
Most compounds without a hit are left out; they make up all but 4% or so of the library.
Rv3671c inh: inhibitors of M. tuberculosis serine protease Rv3671c | P9WHR9 | inhibition, % at 5.96 µM | 0.048% of 320,000 active | AID 2606; in the data active = inhibition above about 38%;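 also: extracellular domain of Rv3671c used as enzyme; 0% = enzyme with DMSO and 100% = no enzyme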
Mtb betalactam: beta-lactam sensitization of Mtb H37Rv; M. tuberculosis H37Rv growth with meropenem, percent inhibition; inhibition, % at 25 µM; 0.27% of 330,000 active; call rule not given here;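 also: growth measured after seven days incubation then overnight dye step; 0% = bacteria only wells and 100% = bacteria with antibiotic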
RecA splice inh: Mtb RecA intein splicing inhibition; cell-free RecA intein splicing, fluorescence; inhibition, % (concentration not given with the values); 0.75% of 290,000 active; in the data active = inhibition above about 30%;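 also: 0% = vehicle wells and 100% = reference inhibitor control wells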
GDH-TPI counter-1: counter-screen for M. tuberculosis FBA inhibitors: GDH-TPI coupled enzymes | GDH-TPI coupled enzyme counterscreen, NADH absorbance | AID 588335 | inhibition, % at 4.8 µM | 1.2% of 360,000 active; in the data active = inhibition above about 30%;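 also: 0% = DMSO wells and 100% = wells lacking the enzyme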
UGM FP inh: blocks M. tuberculosis UGM enzyme. purified UGM, fluorescence polarization probe displacement. 0.06% of 320,000 active. P9WIQ1. AID 504406. inhibition, % at 10 µM; in the data active = inhibition above about 10%, passing the limit was not always enough
FBA Mtb inh: inhibits M. tuberculosis FBA enzyme; P9WQA3; purified M. tuberculosis FBA, fluorescence read-out; inhibition, % at 1 µM; 2.3% of 360,000 active;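 also: 0% = vehicle and 100% = reference inhibitor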
Mtb FBA confirm: confirmation of M. tuberculosis fructose-bisphosphate aldolase inhibitors | 78% of 5,600 active | inhibition, % at 1 µM | shares compounds with FBA Mtb inh | purified M. tuberculosis FBA, fluorescence read-out;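 also: 0% = vehicle wells and 100% = reference inhibitor wells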
GDH-TPI counter-2: inhibits GDH-TPI coupling enzymes, flagging Mtb FBA hits | shares compounds with FBA Mtb inh | GDH-TPI coupled enzyme counterscreen, fluorescence | inhibition, % at 1 µM | 81% of 5,600 active; in the data active = inhibition above about 10%
Active calls of the source: *; / = no result shown; + = active, no number. Rule as the data show it, unless noted: active = inhibition above about 27%; inactive = the rest.

SMILES	Rv3671c inh	Mtb betalactam	RecA splice inh	GDH-TPI counter-1	UGM FP inh	FBA Mtb inh	Mtb FBA confirm	GDH-TPI counter-2
Cc1nc2nc(CNC(=O)OC(C)(C)C)nn2c(C)c1CCC(=O)Nc1ccc2c(c1)OCO2	5	-1	4	-6	-1	-2	/	/
N#Cc1cc2cc3c(cc2nc1N1CCCCC1)OCCO3	-3	47	-17	13	-1	47*	55*	42*
CCN1/C(=C/C=C/c2sc3ccccc3[n+]2CC)Sc2ccccc21	-369	81	20	15	-2	5	/	/
COc1ccc2[nH]c3c(N4CCN(Cc5ccc6c(c5)OCO6)CC4)ncnc3c2c1	20	97	3	17	0	35*	79*	53*
CNC(=O)C(C#N)(Cc1cc(C(C)=O)ccc1OC)Cc1cc(C(C)=O)ccc1OC	2	-4	-1	4	-1	37*	1	-4
C=CCNc1nc(NCc2ccccc2)c(C#N)c2c1CN(C)CC2	7	3	-101	14	1	71*	58*	52*
O=C(COC(=O)Cc1ccc(Br)cc1)NCc1ccc(F)cc1	-3	-14	11	-1	-1	2	/	/
COc1ccc2nc(N/C(N)=N/C(=S)Nc3c(C)cccc3C)nc(C)c2c1	-2	26	1	-1	4	17	/	/
CC(=O)c1sc2nc(SCC(=O)NCCc3ccccc3)[nH]c(=O)c2c1C	-9	-6	-2	53*	-1	29*	77*	73*
O=C(CSc1cn[nH]n1)Nc1ccc(O)c(C(=O)O)c1	2	-7	0	-7	4	31*	2	2
Nn1c(SCC(=O)NC2CCCC2)nnc1C(F)(F)F	/	/	/	6	/	-1	/	/
Cc1ccc(-n2nc3ccc(N)cc3n2)cc1Cl	-14	-2	-59	6	3	28*	59*	47*
COc1ccc(O)c(C(=O)CC(=O)c2ccc(F)cc2)c1	-3	94	-1	15	1	81*	79*	52*
CCSc1nnnn1-c1ccccc1	-7	2	/	8	-2	0	/	/
CCCCc1cc(=O)oc2c(C)c(OCC(=O)N3CCC(C(=O)O)(c4ccccc4)CC3)ccc12	2	3	0	17	8	35*	182*	131*
COCCCN(C(=O)c1ccccc1F)c1nc(-c2ccc(OC)cc2)cs1	-1	10	2	4	1	-3	/	/
Cc1ccc(C(=O)OCC(=O)N(CC(C)C)c2c(N)n(Cc3ccccc3)c(=O)[nH]c2=O)s1	-2	-10	-6	6	-5	3	/	/
O=C(O)CSc1nnc(NC(=O)CN2CCOCC2)s1	-3	-1	-1	1	-1	0	/	/
CC1CC(C)CN(c2oc(-c3ccccc3F)nc2C#N)C1 (configuration not stated)	7	1	-3	10	-2	60*	101*	78*
COc1ccc(OC)c(/C=N/NC(=O)c2[nH]nc3c2CCc2ccccc2-3)c1	-9	-1	0	15	3	45*	+	+
COc1ccc(CN(C)C(=O)c2ccc(OCC(=O)N3CCOCC3)c(OC)c2)cc1	-10	4	/	5	-2	1	/	/
CCOC(=O)[C@H]1[C@H]2COc3ccc(Cl)cc3[C@@H]2N2C(=O)[C@@H](C)NC(=O)[C@@]12C	1	-8	/	-3	1	0	/	/
Cc1cc(OCC(=O)NCc2ccccn2)c2c(C)cc(=O)oc2c1	-2	1	0	3	-2	79*	103*	72*
CC(C)NC(=O)C1(C)Cc2c(-c3ccc(N(C)C)cc3)ccnc2O1 (configuration not stated)	/	/	/	12	/	38*	+	+
Clc1ccccc1-c1cccc2nccn12	/	/	/	-5	/	35*	0	-5
CCN(CC)C(=O)COc1ccc2c3c(c(=O)oc2c1C)CCCC3	-3	99	0	10	1	64*	+	+
COCCCNC(=O)/C(C#N)=C/c1cccc(NC(=O)c2ccccc2Cl)c1	-6	-3	6	-1	-1	-5	/	/
COc1ccc(CCNC(=O)c2ccccc2C(=O)NCCc2ccc(OC)cc2)cc1	-7	-3	/	4	2	-2	/	/
